Only some compounds are listed: those with a hit (about 4.7% of all), similar ones and a draw of the others.
D1 antag: Antagonist of Human D 1 Dopamine Receptor: qHTS. activity change, negative = inhibition, % at 10 µM. D(1A) dopamine receptor (Homo sapiens), P21728. HEK293 TREx D1 cells, calcium flux, dopamine EC80; stronger effect = lower value. 360,000 compounds, 3.2% hits; in the data active = activity change below about -30%; note: % is set by controls: 0 for no effect and ±100 for the full control effect
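Tetracycline-induced HEK293 Trex D1 cells, force-coupled to calcium, dye-loaded; compounds added and read 180 s, then EC80 dopamine added and calcium flux tracked kinetically another 180 s.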
TRHR enhancer-1: qHTS for Small Molecule Agonists and Allosteric Enhancers of Human TRH Receptor: Primary Screen for Enhancers | AID 493056, 2011 | enhancement, % at 2 µM | TRHR cells, fluo-8 calcium fluorescence, EC20 TRH enhancement | 360,000 compounds, 0.66% hits | Thyrotropin-releasing hormone receptor (Homo sapiens), P34981; in the data active = enhancement above about 30%; note: 0% is about no effect
Target sequence (P34981 whole entry, looked up): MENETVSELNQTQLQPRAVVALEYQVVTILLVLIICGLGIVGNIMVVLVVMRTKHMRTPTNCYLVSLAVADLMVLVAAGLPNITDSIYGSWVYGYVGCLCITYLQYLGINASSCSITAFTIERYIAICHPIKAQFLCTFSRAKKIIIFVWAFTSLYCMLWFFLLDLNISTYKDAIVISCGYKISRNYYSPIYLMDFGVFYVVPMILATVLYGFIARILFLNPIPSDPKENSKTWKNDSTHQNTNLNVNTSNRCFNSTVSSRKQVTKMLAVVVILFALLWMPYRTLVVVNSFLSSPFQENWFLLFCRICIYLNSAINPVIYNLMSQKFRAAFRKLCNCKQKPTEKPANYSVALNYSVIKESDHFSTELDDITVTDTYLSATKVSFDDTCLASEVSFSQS
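TRHR-expressing cells loaded with fluo-8 calcium dye were read kinetically (ex 480/em 530) during compound addition, then stimulated with an EC20 of TRH (10 nM final). Enhancement of the Gq-mediated intracellular calcium response was scored.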
D1 ag: Allosteric Agonists of the Human D1 Dopamine Receptor: qHTS; D(1A) dopamine receptor (Homo sapiens), P21728; HEK293 T-REx D1 cells, calcium flux, agonist mode; activation, % at 2 µM; 360,000 compounds, 1% hits; AID 504660, 2011; note: 0% is about no effect
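Tetracycline-induced HEK293 TREx D1 cells, force-coupled to calcium signalling, were dye-loaded with a no-wash calcium kit. Compound was pin-added after a 10 s baseline. Fluorescence was read kinetically at 1 cycle/s for 180 s, with calcium rises flagged as agonism.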
TRHR agonist-1: qHTS for Small Molecule Agonists and Allosteric Enhancers of Human TRH Receptor: Primary Screen for Agonists | AID 493084, 2011 | 360,000 compounds, 0.18% hits | TRHR cells, calcium flux fluo-8, FDSS agonist mode | activation, % at 2 µM; note: 0% is about no effect
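Agonist-mode FDSS calcium read (Ex 480/Em 530, 1 s cycles) in 1536-well TRHR cells with fluo-8 dye, after 10-cycle baseline and 23 nL compound addition; TRH at EC20 (10 nM final) added afterwards for the enhancer phase.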
D1 potentiator: Potentiators of Human D1 Dopamine Receptor: qHTS; D(1A) dopamine receptor (Homo sapiens), P21728; HEK293 TREx D1 cells, calcium flux, dopamine EC20 potentiation; potentiation, % at 10 µM; 360,000 compounds, 0.036% hits; AID 504651, 2011; in the data active = potentiation above about 30%; note: 0% is about no effect
TRHR enhancer-2: qHTS for Small Molecule Agonists and Allosteric Enhancers of Human TRH Receptor: Confirmation Screen for Enhancers. TRH receptor cell assay, enhancer confirmation qHTS. activity change, negative = inhibition, % at 46.1 µM. 970 tested, under 10 active. shares compounds with TRHR enhancer-1; active = well fitted curve in the direction sought with a large enough effect; an effect the other way counts as inactive or inconclusive;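 note: compound effect scored on response to added TRH at EC20 of 10 nM; 0% is about no effect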
TRHR agonist-2: qHTS for Small Molecule Agonists and Allosteric Enhancers of Human TRH Receptor: Confirmation Screen for Agonists | shares compounds with TRHR enhancer-1 | AID 493078, 2011 | TRHR-expressing cells, agonist activation read-out | Potency, µM (doses to about 46.1 µM), inactives show top-dose activation, usual class: activators | 970 compounds, 8% hits; active = well fitted curve in the direction sought with a large enough effect; an effect the other way counts as inactive or inconclusive; note: potency is the fitted concentration of half-maximal effect; 0% is about no effect; nearly all actives have a fitted effect of over 75% in size
Numbers without * were called inactive. Cut-off read from the data, not from the text of the source, unless noted: active = activation above about 30%; inactive = the rest.

Results for Cc1cccc(N(C(=O)c2csnn2)C(C(=O)NC2CCCCC2)c2ccncc2)c1 (stereo not drawn) ?
D1 antag: 12; TRHR enhancer-1: 54*; D1 ag: 0; TRHR agonist-1: 0; D1 potentiator: -2; TRHR enhancer-2: -9; TRHR agonist-2: 1%

What do the screens show for `Cc1ccccc1OCC(O)CN1CCCCC1` (stereo not drawn)?
D1 antag: -9; TRHR enhancer-1: 43*; D1 ag: 6; TRHR agonist-1: 0; D1 potentiator: 0; TRHR enhancer-2: -5; TRHR agonist-2: 1%

Results for CCC(C(=O)NC1CCCCCC1)n1nc(C)c2c(C)n(-c3ccccc3)nc2c1=O (stereo not drawn) ?
D1 antag: -1; TRHR enhancer-1: 0; D1 ag: 1; TRHR agonist-1: 1; D1 potentiator: -1

How did CN(C)S(=O)(=O)c1ccc(C(=O)Nc2ccc(S(=O)(=O)NC3=NCCCCC3)cc2)cc1 do in these assays?
D1 antag: -6; TRHR enhancer-1: -3; D1 ag: 7; TRHR agonist-1: 0; D1 potentiator: 3

How did Cc1c(C(=O)NCc2ccccc2F)oc2ccccc12 do in these assays?
D1 antag: -20; TRHR enhancer-1: 2; D1 ag: 1; TRHR agonist-1: 1; D1 potentiator: -8

Results for CCCCNC(=O)c1cc(-c2ccc(F)cc2)on1 ?
D1 antag: -5; TRHR enhancer-1: 41*; D1 ag: 1; TRHR agonist-1: 0; D1 potentiator: -3; TRHR enhancer-2: -2; TRHR agonist-2: 6%

Results for N#C/C(=C\N1CCN(Cc2ccc3c(c2)OCO3)CC1)c1nc2ccccc2s1 ?
D1 antag: -9; TRHR enhancer-1: 2; D1 ag: 12; TRHR agonist-1: 0; D1 potentiator: 2

Results for O=c1cc2oc3cc(O)c(O)cc3c(-c3ccccc3O)c-2cc1O ?
D1 antag: -14; TRHR enhancer-1: 4; D1 ag: 46*; TRHR agonist-1: 47*; D1 potentiator: 1; TRHR enhancer-2: 5; TRHR agonist-2: 10µM*

What do the screens show for `CC#CC(=O)N1CCC(Oc2cccc(C(=O)NCc3ccccn3)c2)CC1`?
D1 antag: 13; TRHR enhancer-1: -11; D1 ag: 2; TRHR agonist-1: 0; D1 potentiator: 3

How did COc1ccc(/C=N/n2c(-c3ccccc3)n[nH]c2=S)cc1 do in these assays?
D1 antag: -1; TRHR enhancer-1: 49*; D1 ag: 1; TRHR agonist-1: 0; D1 potentiator: -7; TRHR enhancer-2: 8; TRHR agonist-2: 6%

Results for CCCCn1c(N)c(N(CC(C)C)C(=O)CCNC(=O)c2ccccc2Cl)c(=O)[nH]c1=O ?
D1 antag: -5; TRHR enhancer-1: 3; D1 ag: 3; TRHR agonist-1: 0; D1 potentiator: 1

Results for CCN(CC)C(=O)C1c2ccccc2Oc2ccccc21 ?
D1 antag: -1; TRHR enhancer-1: 46*; D1 ag: 32*; TRHR agonist-1: 3; D1 potentiator: 3; TRHR enhancer-2: -8; TRHR agonist-2: 1%

What do the screens show for `COc1cc2ncnc(NCc3ccccc3)c2cc1OC`?
D1 antag: -2; TRHR enhancer-1: -1; D1 ag: 2; TRHR agonist-1: 0; D1 potentiator: -8

What do the screens show for `Cc1ccc(NC(=O)c2ccn(C)n2)c(Br)c1`?
D1 antag: -5; TRHR enhancer-1: 2; D1 ag: 1; TRHR agonist-1: 1; D1 potentiator: 0

Source: PubChem BioAssay (National Center for Advancing Translational Sciences (NCATS))
